From PubChem BioAssay (NCATS)
Inconclusive results are not listed. Activity calls are given as the source filed them. The call rests on the fitted dose curve; in most records, active means well fitted cell-killing curve with a large enough effect; inconclusive means small, poorly fitted or top-dose-only effect, or effect the other way; inactive means no such curve, though single readings can be large or run the other way.

assay: Quantitative High-Throughput drug screen in 47 multiple myeloma cell lines against the NCATS MIPE library collection: MMM1_PLB cell viability assay (AID 1918976); details: MMM1 myeloma cells viability, CellTiter-Glo, 48 h; series mostly up to 45.8 µM; further: nearly all actives have a fitted effect of over 35% in size
Text: PI: Beverly A. Mock Ph.D.
Laboratory of Cancer Biology and Genetics,
Center for Cancer Research, National Cancer Institute,
National Institute of Health, Bethesda, Maryland
Drug resistance and disease progression are common in multiple myeloma (MM) patients, underscoring the need for new therapeutic combinations. […] We hypothesized that effective combinations would reduce MYC expression and enhance p16 activity. […] These preclinical data identify potentially useful drug combinations for evaluation in drug-resistant MM and reveal potential mechanisms of combined drug sensitivity.
Described herein is the primary MIPE qHTS used to cherrypick compounds. Validated compounds were then further tested for potential synergistic activiy.
[1] Peat TJ, Gaikwad SM, Dubois W, Gyabaah-Kessie N, Zhang S, Gorjifard S, Phyo Z, Andres M, Hughitt VK, Simpson RM, Miller MA, Girvin AT, Taylor A, Williams D, D'Antonio N, Zhang Y, Rajagopalan A, Flietner E, Wilson K, Zhang X, Shinn P, Klumpp-Thomas C, McKnight C, Itkin Z, Chen L, Kazandijian D, Zhang J, Michalowski AM, Simmons JK, Keats J, Thomas CJ, Mock BA. Drug combinations identified by high-throughput screening promote cell cycle transition and upregulate Smad pathways in myeloma. Cancer Lett. 2023 Aug 1;568:216284. doi: 10.1016/j.canlet.2023.216284. Epub 2023 Jun 24. PMID: 37356470; PMCID: PMC10408729.
SEQUENCE No. (e.g., 1, 2, 3, etc.); […] (e.g., Cells, Incubation, Reagent, etc.); VALUE and DESCRIPTION.
1; Cells; 5 uL; white, solid bottom 1536-well Greiner assay plate.
2; Compounds; 23 nL; Kalypsis pin tool (Wako USA) equipped with a 1536-well pin head to transfer to the assay plates.
3; Incubation; 48 hours; 37C incubation.
4; Reagent;5uL; CellTiter Glo (Promega).
5; Detector; 425V; Luminescence; Viewlux PerkinElmer.
NOTES (numbers refer to Sequence numbers above)
1. The cell-based screening methods employed in this study were like those previously published. Briefly, the corresponding myeloma cell lines were screened in 1,536-well plates with 500 cells, 5-uL per well for inhibition of cell viability (assessed by measuring ATP levels with CellTiterGlo).
2. NCATS MIPE 4.0 library of approved and investigational drugs were added using the Kalypsis pin tool. Wells treated with DMSO only for 100% viability and media only for 0% viability were used as controls.
3. The assay plates were covered and incubated for 48 hours in a 37C, 5% CO2 incubator with controlled humidity.
4. After 48 hours, CellTilter-GloTM luminescent substrate mix (Promega) reagent was added to the assay plate and plates we incubated for 5 min at room temperature.
5. Signal was measured as median relative luminescence units on a ViewLux (PerkinElmer) multiplate reader.
[1] Heske CM, Davis MI, Baumgart JT, Wilson K, Gormally MV, Chen L, Zhang X, Ceribelli M, Duveau DY, Guha R, Ferrer M, Arnaldez FI, Ji J, Tran HL, Zhang Y, Mendoza A, Helman LJ, Thomas CJ. Matrix Screen Identifies Synergistic Combination of PARP Inhibitors and Nicotinamide Phosphoribosyltransferase (NAMPT) Inhibitors in Ewing Sarcoma. Clin Cancer Res. 2017 Dec 1;23(23):7301-7311. doi: 10.1158/1078-0432.CCR-17-1121. Epub 2017 Sep 12. PMID: 28899971; PMCID: PMC6636827.
Potency means the concentration at half of the fitted maximal effect.

Compound	Potency
COc1cc2cc(c1Cl)N(C)C(=O)C[C@H](OC(=O)C(C)C)[C@]1(C)O[C@H]1[C@H](C)[C@@H]1C[C@@](O)(NC(=O)O1)[C@H](OC)C=CC=C(C)C2	inactive
N=c1c2c(-c3ccccc3)c(-c3ccccc3)n(Cc3ccccc3)c2ncn1C1CCC(O)CC1 (stereo not given)	18.7 µM (active)
O=[N+]([O-])c1ncc[nH]1	3.32 µM (active)
COCC1(CO)C(=O)C2CCN1CC2 (stereo not given)	5.26 µM (active)
O=c1[nH]c2ccccc2n1C1CCN(Cc2ccc(-c3[nH]c4cc5ncnc5cc4nc3-c3ccccc3)cc2)CC1	14.8 µM (active)
CCOC(=O)c1cncn1[C@H](C)c1ccccc1	7.43 µM (active)
C[C@@]12OC(=O)[C@]1([C@@H](O)[C@@H]1C=CCCC1)NC(=O)[C@H]2CCCl	0.132 µM (active)
CO[C@H]1CCC(O[C@H]2C[C@H]([C@]3(C)CC[C@]4(C[C@H](O)[C@@H](C)[C@@H]([C@@H](C)C=C(C)C(=O)[C@H](C)C[C@H](C)C(=O)O)O4)O3)O[C@]3(O[C@@H]([C@H]4O[C@@](O)(CO)[C@H](C)C[C@H]4C)C[C@H]3C)[C@H]2C)O[C@H]1C (stereo not given in full)	1.66 µM (active)
CC[C@@]1(O)C(=O)OCc2c1cc1n(c2=O)Cc2cc3ccccc3nc2-1	0.935 µM (active)
COc1cc([C@@H]2c3cc4c(cc3[C@@H](O)C3COC(=O)C32)OCO4)cc(OC)c1O (stereo not given in full)	0.0935 µM (active)
C=C[C@@H]1CN2CCC1C[C@H]2[C@H](O)c1ccnc2ccccc12 (stereo not given in full)	7.43 µM (active)
O=S(=O)(CC1CS1)c1ccc(Oc2ccccc2)cc1 (stereo not given)	16.6 µM (active)
C=C1C[C@H]2[C@H]3CCC(=O)[C@@]3(C)CC[C@@H]2[C@@]2(C)C=CC(=O)C=C12	6.62 µM (active)
Cc1[nH]nc2ccc(-c3cncc(OC[C@@H](N)Cc4c[nH]c5ccccc45)c3)cc12	1.18 µM (active)
COC[C@H]1OC(=O)c2coc3c2[C@@]1(C)C1=C(C3=O)[C@@H]2CC[C@H](O)[C@@]2(C)C[C@@H]1OC(C)=O	1.05 µM (active)
CN1[C@H]2CC(O)C[C@H]1[C@H]1O[C@H]12 (stereo not given in full)	20.9 µM (active)
C[C@@H]1O[C@@H](O[C@@H]2C=C3CC[C@@H]4[C@@H](CC[C@]5(C)[C@H](c6ccc(=O)oc6)CC[C@@]45O)[C@@]3(C)CC2)[C@H](O)[C@H](O)[C@H]1O	0.0264 µM (active)
CN[C@@H]1Cc2cccc3[nH]c(=O)n(c23)C1	5.26 µM (active)
COc1ccc2c(c[n+](C)c3c4cc5c(cc4ccc23)OCO5)c1OC	6.62 µM (active)
CC[C@H]1C=CC=CC[C@@H](C)[C@H](O)[C@@](C)(O)C(=O)[C@@H](C)[C@H](O)[C@@H](C)C(=O)[C@@H](C)[C@H](O)[C@@H](C)C=CC(=O)O[C@@H]2[C@@H](C)[C@H](CC1)O[C@]1(CC[C@H](C)[C@H](C[C@@H](C)O)O1)[C@H]2C	0.0059 µM (active)

Compound	Potency
Cc1ccccc1-n1c(Cn2cnc3c(N)ncnc32)nc2cccc(C)c2c1=O	0.166 µM (active)
O=C(NCC1CCOCC1)c1cnc(Nc2ccc(Cl)cc2Cl)nc1C(F)(F)F	20.9 µM (active)
CN(C)NC(=O)CCC(=O)O	inactive
C#CC1(O)CCC2C3CCC4=CC(=O)CCC4(C)C3CCC21C (stereo not given)	9.35 µM (active)
C[C@]12Cc3cn[nH]c3C[C@@H]1CC[C@@H]1[C@H]2CC[C@@]2(C)[C@H]1CC[C@]2(C)O	23.5 µM (active)
N#C[C@H](O[C@@H]1O[C@H](CO[C@@H]2O[C@H](CO)[C@H](O)[C@H](O)[C@H]2O)[C@H](O)[C@H](O)[C@H]1O)c1ccccc1	23.5 µM (active)
C[C@]12CCC(=O)C(O)=C1CC[C@@H]1[C@H]3CCC(=O)[C@@]3(C)CC[C@@H]12	2.35 µM (active)
CC(=Cc1csc(C)n1)[C@@H]1C[C@H]2O[C@]2(C)CCC[C@H](C)[C@@H](O)[C@@H](C)C(=O)C(C)(C)[C@@H](O)CC(=O)O1	inactive
c1ccc(CCCN2CCN(CCOC(c3ccccc3)c3ccccc3)CC2)cc1	18.7 µM (active)
CCCCCC[C@H]1C(=O)O[C@H](C)[C@H](NC(=O)c2cccc(NC=O)c2O)C(=O)O[C@@H](C)[C@@H]1OC(=O)CC(C)C	0.148 µM (active)
Cc1ccccc1-n1c(Cn2ncc3c(N)ncnc32)nc2cccc(C)c2c1=O	inactive
CN(C)[C@@H]1C(=O)C(C(N)=O)=C(O)[C@@]2(O)C(=O)C3=C(O)c4c(O)cccc4[C@@](C)(O)[C@H]3[C@H](O)[C@@H]12	10.5 µM (active)
CCOC(=O)Nc1ccc(NCc2ccc(F)cc2)cc1N	inactive
C[C@]12CC[C@H](O)CC1=CC[C@H]1[C@H]3CCC(=O)[C@@]3(C)CC[C@@H]12	4.69 µM (active)
CN1CCN(c2ccc([N+](=O)[O-])c3no[n+]([O-])c23)CC1	20.9 µM (active)
CCN(CC)C(=O)c1ccc(C2=CC3(CCNCC3)Oc3cccc(O)c32)cc1	10.5 µM (active)
CC1=C(O)C(=O)C=C2C1=CC=C1[C@@]2(C)CC[C@@]2(C)[C@@H]3C[C@](C)(C(=O)O)CC[C@]3(C)CC[C@]12C	1.18 µM (active)
C[C@]12CC[C@H]3[C@@H](CCC4=CC(=O)CC[C@@]43C)[C@H]1CC[C@H]2OC(=O)CCC1CCCC1	23.5 µM (active)
COc1ccc2c(c1)[C@]13CCCCC1C(C2)N(C)CC3 (stereo not given in full)	inactive
CC=C(C)C(=O)O[C@H]1C(C)=C2[C@@H]3OC(=O)[C@@](C)(O)[C@@]3(O)[C@@H](OC(=O)CCC)C[C@](C)(OC(C)=O)[C@@H]2[C@@H]1OC(=O)CCCCCCC	0.0235 µM (active)
